# Experimental data as given in PubChem BioAssay (NCI).
# The panel holds about 79,000 compounds, 15% with a hit somewhere; the sample as a whole holds those more often. Values without a mark were called inactive. Calls of active or inactive are those of the source. Rule as the data show it: active = growth inhibition above about 70%; inactive = the rest.
# How the values were obtained:
# [1] = NCI Yeast Anticancer Drug Screen. Data for the rad52 strain (AID 147);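 also: 0% = growth of vehicle-treated control cultures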; conditions: S. cerevisiae rad52 mutant growth inhibition, hits give high values
# Method in brief: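 Genetically altered yeast (DNA damage repair defect) treated with compound; inhibition calculated relative to vehicle.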
# [2] = NCI Yeast Anticancer Drug Screen. Data for the wt1 strain (AID 149);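 also: 0% = growth of vehicle-treated wt1 cultures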; conditions: S. cerevisiae wt1 strain (SPY 50644) growth inhibition, hits give high values
# Method in brief: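 Growth inhibition read against vehicle controls after compound exposure of the wt1 yeast strain.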
# [3] = NCI Yeast Anticancer Drug Screen. Data for the rad50EPP+ strain (AID 151);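 also: 0% = growth of vehicle-treated control cultures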; conditions: S. cerevisiae rad50 mutant strain, hits give high values
# Method in brief: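 Strain rad50EPP+; compound exposure; % growth inhibition vs vehicle.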
# [4] = NCI Yeast Anticancer Drug Screen. Data for the rad50 strain (AID 155);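 also: 0% = growth of vehicle-only cultures of the same strain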; conditions: S. cerevisiae rad50 strain growth inhibition, hits give high values
# Method in brief: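 Readout: growth inhibition relative to vehicle-treated cultures. Compound exposure was carried out in a genetically defined yeast strain deficient in DNA damage repair.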
# [5] = NCI Yeast Anticancer Drug Screen. Data for the mec2-1 strain (AID 157); conditions: S. cerevisiae mec2-1 strain, hits give high values
# Method in brief: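 Cells of the genetically defined mec2-1 yeast strain are incubated with test compound. Inhibition of growth is calculated against vehicle-treated controls.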
# [6] = NCI Yeast Anticancer Drug Screen. Data for the rad14 strain (AID 159);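 also: 0% = growth of vehicle-treated control cultures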; conditions: S. cerevisiae rad14 strain growth inhibition, hits give high values
# Method in brief: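 Growth inhibition vs vehicle controls; genetically altered yeast strain (DNA damage repair defect) treated with test compounds.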
# [7] = NCI Yeast Anticancer Drug Screen. Data for the sgs1 mgt1 strain (AID 161);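 also: 0% = growth of cultures given vehicle only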; conditions: S. cerevisiae sgs1 mgt1 strain, hits give high values
# Method in brief: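 Test agents were incubated with a DNA-repair-mutant yeast strain. Growth was then read and compared against vehicle-treated controls.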
# [8] = NCI Yeast Anticancer Drug Screen. Data for the CLN2oe strain (AID 163);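 also: 0% = growth of vehicle-only control cultures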; conditions: S. cerevisiae CLN2oe strain, hits give high values
# Method in brief: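 Strain altered in cell-cycle control, incubated with compound; growth compared to solvent-treated controls.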
# [9] = NCI Yeast Anticancer Drug Screen. Data for the cln2 rad14 strain (AID 165);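 also: 0% = growth equal to vehicle treated cultures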; conditions: S. cerevisiae cln2 rad14 strain, hits give high values
# Method in brief: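 The screen exposed genetically defined yeast (cln2 rad14) to test compounds and scored growth inhibition relative to vehicle-treated controls.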
# [10] = NCI Yeast Anticancer Drug Screen. Data for the bub3 strain (AID 167); conditions: S. cerevisiae bub3 mutant strain, hits give high values
# Method in brief: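 Readout: yeast growth inhibition, expressed relative to vehicle-only wells. The test organism is a mutant strain from a panel with lesions in DNA repair or checkpoint genes.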
# [11] = NCI Yeast Anticancer Drug Screen. Data for the wt2 strain (AID 169);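 also: 0% = growth of vehicle-treated yeast cultures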; conditions: S. cerevisiae wt2 strain growth inhibition, hits give high values
# Method in brief: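 Steps: yeast strain treated with compound; growth recorded; inhibition calculated relative to cultures given vehicle alone.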
# [12] = NCI Yeast Anticancer Drug Screen. Data for the sgs1 strain (AID 173);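 also: 0% = growth of vehicle-only control cultures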; conditions: S. cerevisiae sgs1 mutant, hits give high values
# Method in brief: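 Inhibition of yeast growth served as the measure. The mutant strain was treated with each compound, and growth was normalised to cultures receiving vehicle alone.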
# [13] = NCI Yeast Anticancer Drug Screen. Data for the mlh1 rad18 strain (AID 175); conditions: S. cerevisiae mlh1 rad18 strain growth inhibition, hits give high values
# Method in brief: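 Compound-treated yeast growth, normalised to vehicle controls. Strain bears defined DNA repair mutations.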
# [14] = NCI Yeast Anticancer Drug Screen. Data for the rad18 strain (AID 177); conditions: S. cerevisiae rad18 mutant growth inhibition, hits give high values
# Method in brief: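 Inhibition values reflect reduced yeast growth compared with vehicle-treated controls, using a strain engineered with a DNA damage repair defect.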
# [15] = NCI Yeast Anticancer Drug Screen. Data for the mlh1 strain (AID 171);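 also: 0% = growth of vehicle-treated control cultures of the same strain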; conditions: S. cerevisiae mlh1 strain growth inhibition, hits give high values
# Method in brief: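 Yeast screen: mutant strain plus compound, growth scored against vehicle control wells.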
# [16] = at 5.0 µM (retest, dose inferred, filed as 0.5)
# [17] = at 50.0 µM (retest, dose inferred, filed as 5.0)
smiles,measurement,setting,value
CC1OC(OC2CCCc3c(O)c4c(c(O)c32)C(=O)c2ccccc2C4=O)CC(N)C1O (stereo not drawn),growth inhibition,[1]; at 1.2 µM,3%
same,growth inhibition,[1]; at 3.7 µM,46%
same,growth inhibition,[1]; at 11.0 µM,94% (active)
same,growth inhibition,[1]; at 33.0 µM,98% (active)
same,growth inhibition,[1]; at 100.0 µM,99% (active)
same,growth inhibition,[2]; at 1.2 µM,1%
same,growth inhibition,[2]; at 3.7 µM,12%
same,growth inhibition,[2]; at 11.0 µM,35%
same,growth inhibition,[2]; at 33.0 µM,92% (active)
same,growth inhibition,[2]; at 100.0 µM,99% (active)
same,growth inhibition,[3]; at 1.2 µM,10%
same,growth inhibition,[3]; at 3.7 µM,30%
same,growth inhibition,[3]; at 11.0 µM,73% (active)
same,growth inhibition,[3]; at 33.0 µM,97% (active)
same,growth inhibition,[3]; at 100.0 µM,98% (active)
same,growth inhibition,[4]; at 1.2 µM,-49%
same,growth inhibition,[4]; at 3.7 µM,41%
same,growth inhibition,[4]; [16],60%
same,growth inhibition,[4]; at 11.0 µM,95% (active)
same,growth inhibition,[4]; at 33.0 µM,99% (active)
same,growth inhibition,[4]; [17],98% (active)
same,growth inhibition,[4]; at 50.0 µM,80.7% (active)
same,growth inhibition,[4]; at 100.0 µM,98% (active)
same,growth inhibition,[5]; at 1.2 µM,0%
same,growth inhibition,[5]; at 3.7 µM,-2%
same,growth inhibition,[5]; [16],8%
same,growth inhibition,[5]; at 11.0 µM,4%
same,growth inhibition,[5]; at 33.0 µM,82% (active)
same,growth inhibition,[5]; [17],99% (active)
same,growth inhibition,[5]; at 50.0 µM,53%
same,growth inhibition,[5]; at 100.0 µM,99% (active)
same,growth inhibition,[6]; at 1.2 µM,2%
same,growth inhibition,[6]; at 3.7 µM,12%
same,growth inhibition,[6]; at 11.0 µM,55%
same,growth inhibition,[6]; at 33.0 µM,99% (active)
same,growth inhibition,[6]; at 100.0 µM,99% (active)
same,growth inhibition,[7]; [16],14%
same,growth inhibition,[7]; [17],98% (active)
same,growth inhibition,[7]; at 50.0 µM,70.5% (active)
same,growth inhibition,[8]; at 1.2 µM,2%
same,growth inhibition,[8]; at 3.7 µM,-1%
same,growth inhibition,[8]; at 11.0 µM,2%
same,growth inhibition,[8]; at 33.0 µM,84% (active)
same,growth inhibition,[8]; at 100.0 µM,98% (active)
same,growth inhibition,[9]; [16],-3%
same,growth inhibition,[9]; [17],98% (active)
same,growth inhibition,[9]; at 50.0 µM,43.9%
same,growth inhibition,[10]; at 1.2 µM,-4%
same,growth inhibition,[10]; at 3.7 µM,-5%
same,growth inhibition,[10]; [16],2%
same,growth inhibition,[10]; at 11.0 µM,-7%
same,growth inhibition,[10]; at 33.0 µM,89% (active)
same,growth inhibition,[10]; [17],98% (active)
same,growth inhibition,[10]; at 50.0 µM,52.8%
same,growth inhibition,[10]; at 100.0 µM,98% (active)
same,growth inhibition,[11]; at 1.2 µM,4%
same,growth inhibition,[11]; at 3.7 µM,9%
same,growth inhibition,[11]; at 11.0 µM,61%
same,growth inhibition,[11]; at 33.0 µM,97% (active)
same,growth inhibition,[11]; at 100.0 µM,99% (active)
same,growth inhibition,[12]; at 1.2 µM,-12%
same,growth inhibition,[12]; at 3.7 µM,-7%
same,growth inhibition,[12]; at 11.0 µM,34%
same,growth inhibition,[12]; at 33.0 µM,97% (active)
same,growth inhibition,[12]; at 100.0 µM,99% (active)
same,growth inhibition,[13]; [16],12%
same,growth inhibition,[13]; [17],99% (active)
same,growth inhibition,[13]; at 50.0 µM,66.2%
same,growth inhibition,[14]; at 1.2 µM,-8%
same,growth inhibition,[14]; at 3.7 µM,0%
same,growth inhibition,[14]; at 11.0 µM,8%
same,growth inhibition,[14]; at 33.0 µM,90% (active)
same,growth inhibition,[14]; at 100.0 µM,99% (active)
CCCCCCCCCCCCCC(=O)OC(C)CCC1CCCO1 (stereo not drawn),growth inhibition,[1]; at 1.2 µM,-2%
same,growth inhibition,[1]; at 3.7 µM,0%
same,growth inhibition,[1]; at 11.0 µM,2%
same,growth inhibition,[1]; at 33.0 µM,1%
same,growth inhibition,[1]; at 100.0 µM,-8%
same,growth inhibition,[2]; at 1.2 µM,-3%
same,growth inhibition,[2]; at 3.7 µM,-2%
same,growth inhibition,[2]; at 11.0 µM,-1%
same,growth inhibition,[2]; at 33.0 µM,-1%
same,growth inhibition,[2]; at 100.0 µM,-3%
same,growth inhibition,[3]; at 1.2 µM,2%
same,growth inhibition,[3]; at 3.7 µM,2%
same,growth inhibition,[3]; at 11.0 µM,-2%
same,growth inhibition,[3]; at 33.0 µM,-4%
same,growth inhibition,[3]; at 100.0 µM,-6%
same,growth inhibition,[4]; at 1.2 µM,1%
same,growth inhibition,[4]; at 3.7 µM,0%
same,growth inhibition,[4]; [16],3%
same,growth inhibition,[4]; at 11.0 µM,0%
same,growth inhibition,[4]; at 33.0 µM,-7%
same,growth inhibition,[4]; [17],15%
same,growth inhibition,[4]; at 50.0 µM,19.4%
same,growth inhibition,[4]; at 100.0 µM,-4%
same,growth inhibition,[5]; at 1.2 µM,0%
same,growth inhibition,[5]; at 3.7 µM,-1%
same,growth inhibition,[5]; [16],13%
same,growth inhibition,[5]; at 11.0 µM,-6%
same,growth inhibition,[5]; at 33.0 µM,1%
same,growth inhibition,[5]; [17],5%
same,growth inhibition,[5]; at 50.0 µM,23.5%
same,growth inhibition,[5]; at 100.0 µM,-1%
same,growth inhibition,[6]; at 1.2 µM,-2%
same,growth inhibition,[6]; at 3.7 µM,-6%
same,growth inhibition,[6]; at 11.0 µM,0%
same,growth inhibition,[6]; at 33.0 µM,3%
same,growth inhibition,[6]; at 100.0 µM,-4%
same,growth inhibition,[7]; [16],3%
same,growth inhibition,[7]; [17],25%
same,growth inhibition,[7]; at 50.0 µM,13.2%
same,growth inhibition,[8]; at 1.2 µM,1%
same,growth inhibition,[8]; at 3.7 µM,2%
same,growth inhibition,[8]; at 11.0 µM,2%
same,growth inhibition,[8]; at 33.0 µM,4%
same,growth inhibition,[8]; at 100.0 µM,14%
same,growth inhibition,[9]; [16],81% (active)
same,growth inhibition,[9]; [17],39%
same,growth inhibition,[9]; at 50.0 µM,37.1%
same,growth inhibition,[10]; at 1.2 µM,1%
same,growth inhibition,[10]; at 3.7 µM,-1%
same,growth inhibition,[10]; [16],31%
same,growth inhibition,[10]; at 11.0 µM,-1%
same,growth inhibition,[10]; at 33.0 µM,-1%
same,growth inhibition,[10]; [17],1%
same,growth inhibition,[10]; at 50.0 µM,34.6%
same,growth inhibition,[10]; at 100.0 µM,-1%
same,growth inhibition,[11]; at 1.2 µM,-3%
same,growth inhibition,[11]; at 3.7 µM,-3%
same,growth inhibition,[11]; at 11.0 µM,-2%
same,growth inhibition,[11]; at 33.0 µM,-3%
same,growth inhibition,[11]; at 100.0 µM,-6%
same,growth inhibition,[15]; at 1.2 µM,-1%
same,growth inhibition,[15]; at 3.7 µM,3%
same,growth inhibition,[15]; at 11.0 µM,2%
same,growth inhibition,[15]; at 33.0 µM,3%
same,growth inhibition,[15]; at 100.0 µM,4%
same,growth inhibition,[12]; at 1.2 µM,-1%
same,growth inhibition,[12]; at 3.7 µM,1%
same,growth inhibition,[12]; at 11.0 µM,1%
same,growth inhibition,[12]; at 33.0 µM,3%
same,growth inhibition,[12]; at 100.0 µM,1%
same,growth inhibition,[14]; at 1.2 µM,0%
same,growth inhibition,[14]; at 3.7 µM,1%
same,growth inhibition,[14]; at 11.0 µM,-3%
same,growth inhibition,[14]; at 33.0 µM,-4%
same,growth inhibition,[14]; at 100.0 µM,-5%
O/N=C/C1c2ccccc2-c2ccccc21,growth inhibition,[1]; at 1.2 µM,0%
same,growth inhibition,[1]; at 3.7 µM,6%
same,growth inhibition,[1]; at 11.0 µM,20%
same,growth inhibition,[1]; at 33.0 µM,58%
same,growth inhibition,[1]; at 100.0 µM,97% (active)
same,growth inhibition,[2]; at 1.2 µM,-4%
same,growth inhibition,[2]; at 3.7 µM,-4%
same,growth inhibition,[2]; at 11.0 µM,-7%
same,growth inhibition,[2]; at 33.0 µM,20%
same,growth inhibition,[2]; at 100.0 µM,49%
same,growth inhibition,[3]; at 1.2 µM,-1%
same,growth inhibition,[3]; at 3.7 µM,7%
same,growth inhibition,[3]; at 11.0 µM,9%
same,growth inhibition,[3]; at 33.0 µM,28%
same,growth inhibition,[3]; at 100.0 µM,51%
same,growth inhibition,[4]; at 1.2 µM,-1%
same,growth inhibition,[4]; at 3.7 µM,-6%
same,growth inhibition,[4]; [16],-199%
same,growth inhibition,[4]; at 11.0 µM,24%
same,growth inhibition,[4]; at 33.0 µM,62%
same,growth inhibition,[4]; [17],58%
same,growth inhibition,[4]; at 50.0 µM,56.2%
same,growth inhibition,[4]; at 100.0 µM,97% (active)
same,growth inhibition,[5]; at 1.2 µM,3%
same,growth inhibition,[5]; at 3.7 µM,1%
same,growth inhibition,[5]; [16],-53%
same,growth inhibition,[5]; at 11.0 µM,-15%
same,growth inhibition,[5]; at 33.0 µM,21%
same,growth inhibition,[5]; [17],-13%
same,growth inhibition,[5]; at 50.0 µM,99% (active)
